This is an account of results in PubChem BioAssay (NCATS).

The target in test [1] is Lysosomal acid glucosylceramidase (Homo sapiens) (UniProt P04062). Description: Glucocerebrosidase-p2 (AID 348; in the data active = potency below about 10 µM; also: potency is read from the fitted curve at half-maximal effect). Particulars: purified GBA, blue fluorogenic substrate, 40 min. The procedure, abridged:
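Normal human glucocerebrosidase (0.2 nM) with blue fluorogenic substrate (80 uM final) in citrate/phosphate pH 5.9 with 10mM sodium taurocholate, 0.01% tween-20; 40 min RT, NaOH/glycine stop; fluorescence Ex 365/Em 440; AC50 from a titration from 0.6 nM upwards.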

The target in test [2] is Cytochrome P450 1A2 (Homo sapiens) (UniProt P05177). Description: p450-cyp1a2 (AID 410; calls by dose curve; also: potency is read from the fitted curve at half-maximal effect). Put shortly:
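Read-out is luminescence from luciferin produced by CYP1A2 demethylation of Luciferin-ME (100uM, at Km). Detection reagent stopped the 60 min NADPH-dependent reaction; signals were normalized to 57 uM furafylline.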

The nature of test [3]: NFAT Signaling Pathway (AID 444; active = well fitted curve in either direction with a large enough effect, not every such curve was filed as active;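 also: carbachol stimulus at about its EC50 of 1 µM final; % is scaled to controls: 0 for no effect and ±100 for the full control effect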). Particulars: Jurkat NFAT-bla M1, carbachol, beta-lactamase ratio, 5 h; at 7.69 µM (top of the series) unless noted. Put shortly:
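Jurkat cells carrying an NFAT-driven β-lactamase reporter and co-transfected muscarinic M1 receptor were treated with compound plus carbachol (1 uM final, an EC50 level) for 5 h at 37 °C. CCF4 loading followed for 1 h at RT; 460/530 nm ratio gave %activity.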

The target in test [4] is Glucocorticoid receptor (Homo sapiens) (UniProt P04150). Nature of the test: GR-GFP Redistribution (AID 450;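 active = compounds whose dose series gives a full or clear partial fitted curve of increased nuclear translocation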; also: potency is read from the fitted curve at half-maximal effect). The settings on record: U2OS GR-GFP nuclear translocation, laser cytometry, 2 h.
Test [5] has the same target. Nature of the test: GR-EFC Redistribution (AID 451; calls by dose curve; also: potency is read from the fitted curve at half-maximal effect). The settings on record: CHO-K1 GR-EFC translocation, beta-gal luminescence, 2 h. The procedure, abridged: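 CHO-K1 cells stably expressing nuclear-localized β-gal enzyme acceptor and GR fused C-terminally to the enzyme donor fragment; ligand-driven nuclear translocation restores β-gal by complementation. Compounds titrated up to 46 uM final, 2 h at 37 °C; luminescence read.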

The target in test [6] is Mitogen-activated protein kinase 10 (Mus musculus) (UniProt Q61831). Description: JNK3 AlphaScreen Assay (AID 530; active = well fitted curve in either direction with a large enough effect, not every such curve was filed as active;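 also: kinase came from lysate of stimulated human HepG2 cells; signal reports phosphorylation of biotinylated GST-cJun 1-79 at Ser73 with 10 µM ATP; % is scaled to controls: 0 for no effect and ±100 for the full control effect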). Put shortly:
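Biotinylated GST-cJun(1-79) served as substrate for JNK3 in HepG2 lysates stimulated with IL-1beta and TNF-alpha. ATP was 10 uM final, pH 7.6. Ser73 phosphorylation was quantified by AlphaScreen (680 nm excitation).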

Test [7] deals with 3',5'-cyclic-AMP phosphodiesterase 4B (Homo sapiens) (UniProt Q07343). Nature of the test: qHTS Assay for Inhibitors of PDE-IV (AID 607; active = well fitted activation curve with a large enough effect in the main read-out, with a control signal flat, not every such curve was filed as active; also: % of control where 0% means no effect). Put shortly:
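Cell-based read-out of cAMP via a modified cyclic nucleotide-gated channel and membrane potential dye (535/590 nm) in HEK293 cells expressing PDE4 endogenously. Compounds tested up to 22.9 uM final; 100 uM RO 20-1724 reference.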
A general note: In qHTS, concentration-response curves come from the screen itself.

The target of test [8] is Cytochrome P450 3A4 (Homo sapiens) (UniProt P08684). Description: qHTS Assay for Activators of Cytochrome P450 3A4 (AID 885). Also: nearly all actives have a fitted effect of over 65% in size. The procedure, abridged:
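Luminescent readout of luciferin formed from 25 uM Luciferin-PPXE (KM level) by 20 nM CYP3A4 in 200 mM KPO4, with 60 min NADPH-driven reaction at room temperature after 10 min compound exposure. Ketoconazole (57 uM) defined 100% inhibition.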

In test [9] the target is Dual specificity protein kinase CLK4 (Homo sapiens) (UniProt Q9HAZ1). Nature of the test: qHTS Assay for Inhibitors of CDC-like Kinase 4 (Kinase-Glo Assay) (AID 1770). Also: nearly all actives have a fitted effect of over 65% in size. Also: potency is read from the fitted curve at half-maximal effect. The procedure, abridged:
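Substrate mix (RS peptide 100 uM, ATP 1 uM) dispensed, compound pinned in, then Clk4 added to 25 nM final. Incubated 4.5 h at RT; Kinase-Glo reagent added, luminescence read after 5 min.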

For test [10] the target is unchanged. Description: qHTS Assay for Inhibitors of CDC-like Kinase 4 (ADP-Glo Assay) (AID 1771). Also: nearly all actives have a fitted effect of over 70% in size. Also: potency is read from the fitted curve at half-maximal effect. Put shortly:
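In this ADP-Glo format, 1 uM ATP and 100 uM RS peptide served as substrates for 25 nM Clk4 in Mg2+/EGTA/DTT/Triton buffer; reactions ran 1 hr at room temperature before luminescent ADP quantification.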

Test [11] shares this target. Description: qHTS Assay for Inhibitors of CDC-like Kinase 4 (ADP-FP Assay) (AID 1795). Also: nearly all actives have a fitted effect of over 60% in size. Also: potency is read from the fitted curve at half-maximal effect. Put shortly: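 Clk4 6.25 nM; RS peptide 100 uM; ATP 1 uM; 25 mM Tris pH 7.5, 10 mM MgCl2; 1 h reaction. ADP detected via antibody/orange tracer FP displacement; TG003 positive control.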
Test [12] has as its target Ubiquitin carboxyl-terminal hydrolase 1 (Homo sapiens) (UniProt O94782). Description: Inhibitors of USP1/UAF1: Pilot qHTS (AID 504865).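 Also: rhodamine fluorescence freed from ubiquitin-rhodamine substrate followed over time; top concentration of the series differs between compounds; % is scaled to controls: 0 for no effect and ±100 for the full control effect; nearly all actives have a fitted effect of over 35% in size.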 Put shortly:
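In 50mM HEPES pH 7.8 containing 0.5mM EDTA, 1mM TCEP, 0.1 mg/ml BSA and 0.01% Tween-20, 1nM USP1/UAF1 is exposed to compound for 15 min, then Ub-Rho (150nM final) is added and fluorescence is read over time.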

Test [13] in a line: Stat Signaling Pathway (AID 446; active = well fitted curve in either direction with a large enough effect, not every such curve was filed as active;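 also: ME-180 cervical cancer cells given 40 pM IL-6 alongside compound; SIE-controlled beta-lactamase reporter measured as 460/530 nm FRET emission ratio; % is scaled to controls: 0 for no effect and ±100 for the full control effect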). Put shortly:
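FRET read-out (405 nm excitation, 460/530 nm emission) of a beta-lactamase reporter under a STAT-inducible element in ME-180 cervical carcinoma cells. Cells with compound receive 40 pM IL-6 for 5 h. Values are normalised to AC90 stimulation and AC90 JAK-inhibitor controls.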

Test [14] addresses Cytochrome P450 3A4 (Homo sapiens) (UniProt P08684). Nature of the test: qHTS Assay for Inhibitors and Substrates of Cytochrome P450 3A4 (AID 884). Also: potency is read from the fitted curve at half-maximal effect; nearly all actives have a fitted effect of over 50% in size. Put shortly: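 Luminescent readout of luciferin produced by CYP3A4 (20 nM) dealkylation of Luciferin-PPXE, 25 uM (its KM). NADPH-driven reaction ran 60 min at RT after 10 min compound preincubation; data scaled to 57 uM ketoconazole as 100% inhibition.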

In test [15] the target is Cytochrome P450 2C19 (Homo sapiens) (UniProt P33261). Description: qHTS Assay for Inhibitors and Substrates of Cytochrome P450 2C19 (AID 899). Also: potency is read from the fitted curve at half-maximal effect; nearly all actives have a fitted effect of over 60% in size. The procedure, abridged:
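In 50mM KPO4, the reaction held 5nM enzyme and KM-level (10uM) Luciferin-H EGE; it ran 60 min at 37C after NADPH regeneration and a 10 min compound preincubation. Luminescence values were scaled to 57uM ketoconazole as complete inhibition.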

Test [16] in a line: AP1 Signaling Pathway (AID 357; active = well fitted curve in either direction with a large enough effect, not every such curve was filed as active;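 also: ME-180 reporter cells stimulated with EGF at its EC50 level; % is scaled to controls: 0 for no effect and ±100 for the full control effect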). Particulars: ME-180 AP-1-bla reporter, EGF-induced, beta-lactamase ratio, 5 h; at 7.69 µM (top of the series) unless noted. The procedure, abridged:
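In this screen, ME-180 cells in Opti-MEM with 0.5% dialyzed FBS received EC50 EGF and compound titrations for 5 h. AP-1 reporter beta-lactamase was detected via CCF4 ratio, giving AC50 for positive and negative modulators.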

A short description of test [17]: qHTS Assay for Identification of Small Molecule Agonists for Hypoxia Response Element Signaling Pathway (AID 914; active = well fitted activation curve with a large enough effect in the signal ratio, with a control signal flat, not every such curve was filed as active; the % refers to the signal ratio; also: % of control where 0% means no effect). Particulars: ME-180 (cervical carcinoma) HRE-bla reporter, beta-lactamase ratio, CoCl2, 17 h; activation: active compounds read high. Put shortly: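 A beta-lactamase reporter under hypoxia response element control in ME-180 cells served as the system. Compound titrations plus EC50 CoCl2 ran 17 h at 37 degrees Celsius; AC50 values were fitted from %Activity.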

Values without a mark were called inactive. Inconclusive results are not listed. The source made the active and inactive calls. Unless noted, calls follow the shape of the dose curve; as a rule, active = well fitted curve in the direction sought with a large enough effect; inconclusive = small, poorly fitted or top-dose-only effect, or another doubt; inactive = no such curve, though single readings can be large; an effect the other way counts as inactive or inconclusive. Where only a bound is given, the exact number is not on record here.

Chain of 3',5'-cyclic-AMP phosphodiesterase 4B (Homo sapiens) (Q07343 whole entry, looked up): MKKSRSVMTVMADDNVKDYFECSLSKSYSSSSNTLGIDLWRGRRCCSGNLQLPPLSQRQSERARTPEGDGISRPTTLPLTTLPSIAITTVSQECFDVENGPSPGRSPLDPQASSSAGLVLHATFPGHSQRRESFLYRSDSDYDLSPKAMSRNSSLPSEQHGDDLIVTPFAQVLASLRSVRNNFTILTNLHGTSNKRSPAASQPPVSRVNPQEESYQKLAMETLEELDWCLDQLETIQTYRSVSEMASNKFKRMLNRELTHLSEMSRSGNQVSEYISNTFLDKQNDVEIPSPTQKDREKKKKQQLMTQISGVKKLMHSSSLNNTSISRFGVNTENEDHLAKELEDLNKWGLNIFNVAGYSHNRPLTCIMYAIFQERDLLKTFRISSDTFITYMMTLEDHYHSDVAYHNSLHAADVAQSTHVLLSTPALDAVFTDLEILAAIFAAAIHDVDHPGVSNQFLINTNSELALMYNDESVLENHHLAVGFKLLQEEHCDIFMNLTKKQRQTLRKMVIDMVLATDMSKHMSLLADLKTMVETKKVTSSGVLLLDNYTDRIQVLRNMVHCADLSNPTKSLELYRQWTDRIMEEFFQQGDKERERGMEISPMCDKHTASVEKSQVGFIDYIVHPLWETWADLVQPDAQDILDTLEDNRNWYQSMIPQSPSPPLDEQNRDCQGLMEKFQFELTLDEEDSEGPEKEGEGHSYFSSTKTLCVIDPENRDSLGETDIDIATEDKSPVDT
Chain of Dual specificity protein kinase CLK4 (Homo sapiens) (Q9HAZ1 whole entry, looked up): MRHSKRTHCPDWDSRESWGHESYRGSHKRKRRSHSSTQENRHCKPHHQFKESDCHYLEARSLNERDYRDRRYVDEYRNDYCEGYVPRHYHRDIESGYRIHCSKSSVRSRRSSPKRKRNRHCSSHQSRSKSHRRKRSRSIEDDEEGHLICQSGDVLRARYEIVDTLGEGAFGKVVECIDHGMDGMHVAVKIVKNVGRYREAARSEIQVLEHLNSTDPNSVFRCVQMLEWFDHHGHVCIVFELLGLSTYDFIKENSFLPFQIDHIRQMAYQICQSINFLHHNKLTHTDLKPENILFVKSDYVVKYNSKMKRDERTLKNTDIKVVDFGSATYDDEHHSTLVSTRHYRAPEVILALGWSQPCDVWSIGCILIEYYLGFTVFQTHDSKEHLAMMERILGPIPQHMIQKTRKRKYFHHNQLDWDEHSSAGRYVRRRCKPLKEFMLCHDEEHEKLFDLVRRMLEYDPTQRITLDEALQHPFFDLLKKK
Chain of Lysosomal acid glucosylceramidase (Homo sapiens) (P04062 whole entry, looked up): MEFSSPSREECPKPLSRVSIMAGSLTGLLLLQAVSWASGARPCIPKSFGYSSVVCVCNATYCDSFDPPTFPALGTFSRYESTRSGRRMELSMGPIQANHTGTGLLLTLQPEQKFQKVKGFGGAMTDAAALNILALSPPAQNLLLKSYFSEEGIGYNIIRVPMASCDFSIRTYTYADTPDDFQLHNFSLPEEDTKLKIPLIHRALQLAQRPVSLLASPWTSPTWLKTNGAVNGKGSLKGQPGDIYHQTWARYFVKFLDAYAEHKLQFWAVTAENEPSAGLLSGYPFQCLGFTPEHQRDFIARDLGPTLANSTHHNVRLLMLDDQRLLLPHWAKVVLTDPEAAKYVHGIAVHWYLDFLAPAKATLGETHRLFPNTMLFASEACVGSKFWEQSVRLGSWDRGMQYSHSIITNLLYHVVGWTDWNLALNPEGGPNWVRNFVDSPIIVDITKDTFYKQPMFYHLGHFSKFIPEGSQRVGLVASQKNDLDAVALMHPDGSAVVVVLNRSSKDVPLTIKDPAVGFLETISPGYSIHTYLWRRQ
Chain of Ubiquitin carboxyl-terminal hydrolase 1 (Homo sapiens) (O94782 whole entry, looked up): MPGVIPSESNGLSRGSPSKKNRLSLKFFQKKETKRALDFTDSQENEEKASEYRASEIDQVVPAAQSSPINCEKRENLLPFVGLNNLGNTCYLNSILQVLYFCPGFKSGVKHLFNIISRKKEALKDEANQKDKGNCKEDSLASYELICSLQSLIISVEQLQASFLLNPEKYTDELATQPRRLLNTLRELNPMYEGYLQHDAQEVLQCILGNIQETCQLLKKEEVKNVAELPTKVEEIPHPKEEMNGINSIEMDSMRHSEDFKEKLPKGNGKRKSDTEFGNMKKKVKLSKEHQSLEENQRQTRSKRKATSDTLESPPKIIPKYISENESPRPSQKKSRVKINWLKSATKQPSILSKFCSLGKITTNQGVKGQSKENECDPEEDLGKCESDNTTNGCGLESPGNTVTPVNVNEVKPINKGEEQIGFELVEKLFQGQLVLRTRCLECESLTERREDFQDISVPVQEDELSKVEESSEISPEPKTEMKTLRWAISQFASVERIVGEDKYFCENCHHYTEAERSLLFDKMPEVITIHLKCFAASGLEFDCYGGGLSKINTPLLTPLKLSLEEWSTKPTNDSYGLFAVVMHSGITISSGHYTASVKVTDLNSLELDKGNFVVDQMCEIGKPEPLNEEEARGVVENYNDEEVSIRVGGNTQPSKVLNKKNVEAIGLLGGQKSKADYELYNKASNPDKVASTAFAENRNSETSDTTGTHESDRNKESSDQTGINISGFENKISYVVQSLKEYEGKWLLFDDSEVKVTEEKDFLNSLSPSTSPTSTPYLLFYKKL
Chain of Glucocorticoid receptor (Homo sapiens) (P04150 whole entry, looked up, the tested form may be a part): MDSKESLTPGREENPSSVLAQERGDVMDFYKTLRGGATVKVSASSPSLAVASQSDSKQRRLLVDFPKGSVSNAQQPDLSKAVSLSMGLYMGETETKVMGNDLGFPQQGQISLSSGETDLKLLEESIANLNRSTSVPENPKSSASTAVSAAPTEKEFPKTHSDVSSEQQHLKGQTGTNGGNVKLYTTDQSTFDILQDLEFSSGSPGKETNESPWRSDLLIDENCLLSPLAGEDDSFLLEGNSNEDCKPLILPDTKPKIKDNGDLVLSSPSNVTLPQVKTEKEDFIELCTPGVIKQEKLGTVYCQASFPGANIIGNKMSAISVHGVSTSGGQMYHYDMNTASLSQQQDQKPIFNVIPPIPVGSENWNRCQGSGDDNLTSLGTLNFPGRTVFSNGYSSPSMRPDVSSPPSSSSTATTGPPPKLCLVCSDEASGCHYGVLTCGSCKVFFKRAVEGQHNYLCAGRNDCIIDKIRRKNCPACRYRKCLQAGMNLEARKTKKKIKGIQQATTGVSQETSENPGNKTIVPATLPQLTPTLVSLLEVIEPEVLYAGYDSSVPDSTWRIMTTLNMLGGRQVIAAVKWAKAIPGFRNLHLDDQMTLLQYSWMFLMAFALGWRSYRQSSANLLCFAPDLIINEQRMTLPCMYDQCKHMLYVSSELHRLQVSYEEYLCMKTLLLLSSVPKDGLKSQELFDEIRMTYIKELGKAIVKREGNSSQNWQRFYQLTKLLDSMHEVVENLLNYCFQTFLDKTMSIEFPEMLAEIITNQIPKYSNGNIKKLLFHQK
Chain of Cytochrome P450 3A4 (Homo sapiens) (P08684 whole entry, looked up): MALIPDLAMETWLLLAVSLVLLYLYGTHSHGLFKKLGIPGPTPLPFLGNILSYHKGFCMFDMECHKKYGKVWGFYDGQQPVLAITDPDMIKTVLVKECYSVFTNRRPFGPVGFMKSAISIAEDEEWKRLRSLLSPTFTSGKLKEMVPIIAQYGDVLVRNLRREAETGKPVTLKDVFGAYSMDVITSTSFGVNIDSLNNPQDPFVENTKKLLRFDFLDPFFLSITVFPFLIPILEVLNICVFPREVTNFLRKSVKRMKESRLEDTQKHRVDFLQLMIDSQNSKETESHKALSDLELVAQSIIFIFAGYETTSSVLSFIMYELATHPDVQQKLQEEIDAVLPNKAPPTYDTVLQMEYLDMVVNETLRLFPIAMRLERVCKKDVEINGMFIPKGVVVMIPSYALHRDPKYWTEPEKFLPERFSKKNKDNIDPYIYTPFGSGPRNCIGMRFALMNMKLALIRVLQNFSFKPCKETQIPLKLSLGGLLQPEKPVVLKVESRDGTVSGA
Chain of Cytochrome P450 1A2 (Homo sapiens) (P05177 whole entry, looked up): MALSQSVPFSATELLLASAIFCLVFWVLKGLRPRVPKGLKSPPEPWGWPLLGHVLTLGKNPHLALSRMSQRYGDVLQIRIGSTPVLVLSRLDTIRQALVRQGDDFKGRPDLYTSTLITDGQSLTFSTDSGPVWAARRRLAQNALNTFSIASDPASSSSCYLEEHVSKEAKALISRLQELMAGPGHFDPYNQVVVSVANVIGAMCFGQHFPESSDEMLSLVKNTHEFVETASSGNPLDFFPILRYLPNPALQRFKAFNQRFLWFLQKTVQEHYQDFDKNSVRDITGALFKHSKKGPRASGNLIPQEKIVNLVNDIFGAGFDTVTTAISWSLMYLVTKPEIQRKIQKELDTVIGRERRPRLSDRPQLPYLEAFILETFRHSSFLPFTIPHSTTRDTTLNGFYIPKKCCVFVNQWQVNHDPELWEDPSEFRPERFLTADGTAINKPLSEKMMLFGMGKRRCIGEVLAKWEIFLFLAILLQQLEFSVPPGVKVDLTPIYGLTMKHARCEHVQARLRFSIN
Chain of Cytochrome P450 2C19 (Homo sapiens) (P33261 whole entry, looked up): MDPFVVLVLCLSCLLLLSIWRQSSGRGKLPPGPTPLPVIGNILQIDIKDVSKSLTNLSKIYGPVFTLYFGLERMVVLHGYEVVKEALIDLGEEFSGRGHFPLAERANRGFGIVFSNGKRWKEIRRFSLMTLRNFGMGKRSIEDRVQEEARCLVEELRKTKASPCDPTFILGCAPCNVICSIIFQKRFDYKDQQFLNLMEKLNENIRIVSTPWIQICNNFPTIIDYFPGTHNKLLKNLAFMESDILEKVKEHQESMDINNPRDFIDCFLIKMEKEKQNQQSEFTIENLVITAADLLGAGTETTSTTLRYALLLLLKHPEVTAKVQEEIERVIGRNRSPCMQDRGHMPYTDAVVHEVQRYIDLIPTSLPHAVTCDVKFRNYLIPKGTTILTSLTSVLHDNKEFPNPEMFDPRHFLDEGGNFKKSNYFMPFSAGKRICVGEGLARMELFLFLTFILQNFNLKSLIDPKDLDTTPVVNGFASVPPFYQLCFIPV

On to `COCCn1c(=O)c(-c2ccc(F)cc2)nc2cnc(Oc3ccccc3)nc21`, for which the Potency in test [1] is greater than 11.4 µM; in test [2], 0.794 µM (active); in test [4], greater than 9.22 µM; in [5], greater than 46 µM. In test [3], the activity change, negative = inhibition was 9.44%. Also, the Potency result in test [6], in test [7], in test [9], in test [10], in test [11] and in [12] was “inactive” in each case. The call in test [8] was inactive.

For `COc1ccc2[nH]cc(CCNc3ncnc4ccc(-c5ccoc5)cc34)c2c1`, the Potency in test [1] was greater than 11.4 µM; in test [2], 0.316 µM (active); in test [4] it was greater than 46 µM; in test [5], greater than 46 µM; in [14], 3.98 µM (active); in test [15], 7.94 µM (active). For the same compound, the values for the Potency in test [9], in test [10] and in test [11] were 0.794 µM (active), 0.708 µM (active) and 0.562 µM (active), respectively. In addition, the activity change, negative = inhibition in test [3] was 0.633%. Also, the call in [13] and in [8] was inactive. For the same compound, the Potency entry in test [7] and in test [12] was “inactive” throughout.

For `COc1ccccc1-c1nccc(N2CCN(C)CC2)n1`, the Potency in [1] is greater than 11.4 µM; in [4] it was greater than 46 µM; in [5], greater than 46 µM. For the same compound, the activity change, negative = inhibition was 15.6% in [16] and -18.8% in [3]. Further, the Potency entry in test [6], in test [7], in test [9], in [10], in test [11] and in test [12] was “inactive” each time. For the same compound, the activation in [17] was 26.2%.

Consider `COc1ccccc1-c1ccc2ncnc(N3CCNCC3)c2c1`, for which the Potency was greater than 11.4 µM in test [1]; greater than 46 µM in test [4]; greater than 46 µM in test [5]; 4.47 µM (active) in test [9]; 14.1 µM (active) in test [10]; 7.94 µM (active) in [11]. In addition, the activity change, negative = inhibition in test [16] was 4.97%; in [3], 5.04%. The outcome in test [13] was inactive. The Potency entry in test [7] and in [12] was “inactive” in each case.

On to `CN1CCN(c2ncc3nc(-c4ccccc4)c(=O)n(Cc4cccs4)c3n2)CC1`, for which the activity change, negative = inhibition in [16] is 7.66%; in test [3], -9.53%. For the same compound, the Potency was greater than 9.22 µM in test [4] and greater than 46 µM in test [5]. Also, the Potency result in [7], in test [9], in test [10], in [11] and in test [12] was “inactive” in each case.

For the compound `O=c1c(-c2ccccc2)nc2cncnc2n1Cc1ccccc1`, the figures for the Potency in test [1], in [4] and in test [5] were greater than 11.4 µM, greater than 9.22 µM and greater than 46 µM, respectively. Also, the results for the activity change, negative = inhibition in test [16] and in test [3] were -16.6% and -1.09%, respectively. The call in [13] was inactive. Moreover, the Potency result in test [6], in test [9], in [10], in test [11] and in test [12] was “inactive” in each case.
